Unmarked numbers belong to inactive results. Some results are limits rather than exact numbers.

This experiment has as its system Schistosoma mansoni schistosomula (Liberian). As to the kind of experiment: drug effect (1 - score/DMSO control score) (fraction); higher = more antischistosomal effect, active = 0.5 or more; extreme values may be limits of the assay. As to conditions: 24 h; 10 µM. The essentials:
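A plate was valid only if its 0.1% DMSO wells averaged a score of at least 2. Those wells ran beside duplicate wells in which 50 Liberian-strain Schistosoma mansoni schistosomula each, transformed mechanically from cercariae and pre-incubated at least 12 h, met 10 µM compound in Medium 199 with 5% FCS at 37 °C, 5% CO2. Scoring was visual at 10× at 24, 48 and 72 h, from 3 (normal) to 0 (dead) in quarter-point steps. Drug effect was derived from the mean test-well score against the mean DMSO-well score, with negatives set to zero.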
As to `O=C(Nc1cnc2ccccc2c1)c1cccc(-n2cnnn2)c1`, the drug effect is below 0.

As for `Cc1cc(C)n(-c2ccc(NC(=O)C3CCN(Cc4cnc(C)s4)CC3)cc2)n1`, the drug effect was 0.1.

Consider `Cc1cc(O)nc(-n2nc(C)cc2C)n1`, for which the drug effect is 0.15.

`O=C(C1CCN(c2nnnn2-c2ccccc2)CC1)N1CCc2ccccc2C1`: the drug effect was 0.135.

For `FC(F)(F)c1cnc(Sc2nnc(-c3ccncc3)o2)c(Cl)c1`, the drug effect is 0.459.

As to `COc1cccc(-c2cc3c(Nc4cccnc4)nccc3[nH]2)c1`, the drug effect was 0.1.

Consider `CCN(CC)CCCCCCNc1cc(OC)cc2c(C)ccnc12`, for which the drug effect was 0.1.

Take `Cc1ncc(-c2ccnc(Nc3ccc(S(C)(=O)=O)cc3)n2)n1C(C)C`: the drug effect is 0.15.

In the case of `N=C(N)Nc1ccc(-c2ccc(-c3ccc(N=C(N)N)c(Cl)c3)o2)cc1Cl`, the drug effect is below 0.

`O=C(Nc1ccccc1)c1ccc(-c2cc3ccncc3cc2OC2CCNCC2)s1`: the drug effect is 0.15.

Consider `CC1CCCCN1C(=O)NCCc1coc(-c2ccc(F)cc2)n1` (stereo not drawn), for which the drug effect was 0.0909.

Take `Cc1ccc(Oc2ccc(NC(=O)CNc3ccccc3N3CCCC3=O)cc2)cc1`: the drug effect was 0.2.

With `Nc1ncnc2[nH]nc(Cc3cccc4ccccc34)c12`, the drug effect is 0.243.

For `CCCCN(CCCC)c1c(C#N)cc(S(=O)(=O)Nc2ccccc2)cc1C#N`, the drug effect was 0.15.

Regarding `NS(=O)(=O)c1cncc(-c2ccc3nccc(-c4cn[nH]c4)c3n2)c1`, the drug effect was 0.135.

For `Cc1nn2c(O)c3c(nc2c1-c1ccc(F)cc1)CCCC3`, the drug effect was 0.409.

Regarding `c1cncc(NCc2ccc(-c3cc4ccncc4cc3OC3CCNCC3)s2)c1`, the drug effect is 0.136.

For the compound `CC(=O)NC[C@H]1CN(c2ccc(N3CCSCC3)c(F)c2)C(=O)O1`, the drug effect is 0.136.

In the case of `COc1ccc(-c2nc(-c3cccc(NC(=O)Cc4ccc(F)cc4)c3)no2)cc1OC`, the drug effect was 0.182.

For `CNC(=O)CNc1nc(-c2ccccn2)nc2scc(-c3ccccc3)c12`, the drug effect was 0.105.

In the case of `COc1cc(Br)cc2cc(C(=O)Nc3cccc(C(F)(F)F)c3)c(=O)oc12`, the drug effect is 0.1.

In the case of `O=C(CCC1CCCCC1)Nc1cccc(-c2nnc(-c3ccco3)o2)c1`, the drug effect was 0.182.

On to `O=C(NC1CCCCC1)N1CCN(Cc2ccc3c(c2)OCO3)CC1`, for which the drug effect is 0.0455.

For `NCC(=O)N1CCn2c(nc(-c3ccccc3)c2Nc2ccc3c(c2)OCO3)C1`, the drug effect is 0.297.

Turning to `COc1ccc(Nc2ccccc2NC(=O)c2ccc(O)nc2)cc1`, the drug effect was 0.182.

Consider `O=C(Nc1cccc(Cl)c1)c1cnc(N2CCN(c3ccncc3)CC2)c(Cl)c1`, for which the drug effect is 0.8 (active).

Take `COc1cccc(-c2nc3c(N4CCCC4)cccc3n2CC2CCCN2)n1` (stereo not drawn): the drug effect was 0.35.

As to `CN(C(=O)c1cc2c(-c3cncnc3)cccc2[nH]1)c1ccccc1`, the drug effect is 0.189.

On to `CN1CCN(c2nccc3nc(-c4ccc(F)c(F)c4)[nH]c23)CC1`, for which the drug effect was below 0.

Turning to `CNc1cc(C)nc(C2CN(C(=O)c3n[nH]c4ccccc34)CCO2)c1` (stereo not drawn), the drug effect was 0.158.

On to `CN(C)c1cc(NC(=O)Nc2ccccc2)c2ccccc2n1`, for which the drug effect was 0.182.

On to `COc1cc(NC(=O)Cc2nn(C)c(=O)c3ccccc23)ccc1Cl`, for which the drug effect was 0.105.

As to `O=C(NCCc1ccccc1)c1cc(-c2cccnc2)cnc1NCC1CC1`, the drug effect was 0.2.

`CN1CCN(CCCOc2ncc(Nc3ncc(-c4ccc(C(F)(F)F)c(F)c4)nc3C(N)=O)cn2)CC1`: the drug effect is 1 (active).

On to `Cc1cc(Cl)c(S(=O)(=O)N2CCCC2)cc1OCC(=O)NC1CCCCC1`, for which the drug effect was 0.1.

Take `CCCn1c(NC(=O)c2ccc3ccccc3n2)nc2ccccc21`: the drug effect is 0.2.

In the case of `Cc1nn(C(=O)Nc2cccc(C(F)(F)F)c2)c(C)c1Sc1ncccn1`, the drug effect is 0.15.

In the case of `CCOc1ccccc1NC(C)C(=O)Nc1cc(C(F)(F)F)ccc1N1CCOCC1` (stereo not drawn), the drug effect is 0.15.
